The values that follow come from PubChem BioAssay (NCATS).

Results filed as inconclusive are left out. The source made the active and inactive calls. Calls come from the whole dose curve; as a rule, active = well fitted curve in the direction sought with a large enough effect; inconclusive = small, poorly fitted or top-dose-only effect, or another doubt; inactive = no such curve, though single readings can be large; an effect the other way counts as inactive or inconclusive.

Assay [1] is described as follows: Quantitative High-Throughput drug screen in 47 multiple myeloma cell lines against the NCATS MIPE library collection: KMS12PE_JCRB cell viability assay (AID 1918972). For viability: series mostly up to about 46 µM. Note: nearly all actives have a fitted effect of over 30% in size. Note: potency is the fitted concentration of half-maximal effect. In a few lines: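 qHTS of the MIPE 4.0 collection: 500 myeloma cells/well, 48 h drug exposure at 37C in 5% CO2, then CellTiter-Glo for 5 min at room temperature before luminescence reading.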
Assay [2] in a line: Quantitative High-Throughput drug screen in 47 multiple myeloma cell lines against the NCATS MIPE library collection: KMS26_JCRB cell viability assay (AID 1918975). Note: nearly all actives have a fitted effect of over 45% in size. Note: potency is the fitted concentration of half-maximal effect. In a few lines: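 Luminescent ATP measurement with CellTiter-Glo gives viability, scaled between DMSO-only wells (100%) and media-only wells (0%). Cells, 500 per well, faced library compounds for 48 hours at 37C.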

Assay [3] can be described thus: Quantitative High-Throughput drug screen in 47 multiple myeloma cell lines against the NCATS MIPE library collection: MOLP8_DSMZ cell viability assay (AID 1918977). Note: nearly all actives have a fitted effect of over 45% in size. Note: potency is the fitted concentration of half-maximal effect. In a few lines: (§1)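 Viability after 48 h drug exposure was measured as ATP-dependent luminescence. Cells, 500 per well, sat at 37 °C under 5% CO2; DMSO wells set 100%, media-only wells 0%.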
Assay [4] is described as follows: Quantitative High-Throughput drug screen in 47 multiple myeloma cell lines against the NCATS MIPE library collection: NCIH929_DSMZ cell viability assay (AID 1918978). Note: nearly all actives have a fitted effect of over 35% in size. Note: potency is the fitted concentration of half-maximal effect. A digest of the protocol: as §1
Assay [5] in a line: Quantitative High-Throughput drug screen in 47 multiple myeloma cell lines against the NCATS MIPE library collection: MM1S_ATCC cell viability assay (AID 1918980). Note: nearly all actives have a fitted effect of over 45% in size. Note: potency is the fitted concentration of half-maximal effect. In a few lines:
as §1

The nature of assay [6]: Quantitative High-Throughput drug screen in 47 multiple myeloma cell lines against the NCATS MIPE library collection: MM1R_ATCC cell viability assay (AID 1918981). Note: nearly all actives have a fitted effect of over 35% in size. Note: potency is the fitted concentration of half-maximal effect. In a few lines:
as §1

Assay [7] can be described thus: Quantitative High-Throughput drug screen in 47 multiple myeloma cell lines against the NCATS MIPE library collection: MMM1_PLB cell viability assay (AID 1918976). Note: nearly all actives have a fitted effect of over 35% in size. Note: potency is the fitted concentration of half-maximal effect. A digest of the protocol:
as §1

Assay [8] in a line: Quantitative High-Throughput drug screen in 47 multiple myeloma cell lines against the NCATS MIPE library collection: OCIMY1_PLB cell viability assay (AID 1918979). Note: series mostly up to about 46 µM; nearly all actives have a fitted effect of over 35% in size. A digest of the protocol:
as §1

Regarding `CCc1cc(-c2n[nH]c(C)c2-c2ccc3c(c2)OCCO3)c(O)cc1O`, the Potency is 5.26 µM (active) in assay [1]; 5.26 µM (active) in assay [2]; 2.64 µM (active) in assay [3]; 8.33 µM (active) in assay [4]; 8.33 µM (active) in assay [5]; 6.62 µM (active) in assay [6].
As to `CC(=O)OCC(=O)[C@@]1(O)CC[C@H]2[C@@H]3CCC4=CC(=O)C=C[C@]4(C)[C@@H]3[C@@H](O)C[C@@]21C`, the Potency result in assay [1] is “inactive”. In addition, the Potency in assay [7] was 2.64 µM (active); in assay [3] it was 2.35 µM (active); in assay [4], 0.187 µM (active); in assay [5], 0.118 µM (active).
On to `O=C(O)CCNc1cc(N2CCc3ccccc3CC2)nc(-c2ccccn2)n1`, for which the Potency entry in assay [1], in assay [2], in assay [4] and in assay [8] was “inactive” each time. Further, the Potency in assay [6] was 16.6 µM (active).
Take `Cc1cc2c(cc1C1(c3ccc(C(=O)O)cn3)CC1)C(C)(C)CCC2(C)C`: the Potency result in assay [1] and in assay [5] was “inactive” throughout. Also, the Potency in assay [2] is 14.8 µM (active); in assay [6], 6.62 µM (active).
For the compound `CC(C)c1c(C(=O)Nc2ccccc2)c(-c2ccccc2)c(-c2ccc(F)cc2)n1CC[C@H](O)C[C@@H](O)CC(=O)O`, the Potency is 6.62 µM (active) in assay [1], 8.33 µM (active) in assay [7], 16.6 µM (active) in assay [5] and 10.5 µM (active) in assay [6]. Besides, the Potency entry in assay [2] and in assay [8] was “inactive” each time.
`O=C(O)c1ccc(O)c2ncc(N3CCOCC3)cc12`: the results for the Potency in assay [1], in assay [4] and in assay [5] were 26.4 µM (active), 18.7 µM (active) and 23.5 µM (active), respectively. Besides, the Potency entry in assay [2] and in assay [8] was “inactive” in each case.
With `NCc1c[nH]c(=S)n1[C@H]1CCc2c(F)cc(F)cc2C1`, the Potency was 14.8 µM (active) in assay [1]; 20.9 µM (active) in assay [2]; 18.7 µM (active) in assay [3]; 23.5 µM (active) in assay [5]; 16.6 µM (active) in assay [6]. Besides, the Potency entry in assay [8] was “inactive”.
As to `C[C@H](c1ccc(F)cc1CCCC(=O)O)N(c1cc(F)ccc1F)S(=O)(=O)c1ccc(Cl)cc1`, the Potency result in assay [1] and in assay [8] was “inactive” in each case. Further, the Potency was 0.743 µM (active) in assay [2], 6.62 µM (active) in assay [4] and 10.5 µM (active) in assay [5].
For the compound `CNC(=O)c1ccc2c(C(=Nc3cccc(CN(C)C)c3)c3ccccc3)c(O)[nH]c2c1`, the Potency was 18.7 µM (active) in assay [1], 0.662 µM (active) in assay [2] and 14.8 µM (active) in assay [4].
In the case of `O=C(C=Cc1ccc(O)cc1)c1ccc(O)cc1O`, the Potency in assay [1] was 14.8 µM (active); in assay [7], 5.9 µM (active); in assay [3], 14.8 µM (active); in assay [4] it was 16.6 µM (active); in assay [5], 23.5 µM (active).
With `CN(C)CCOc1ccc(C(=C(CCCl)c2ccccc2)c2ccccc2)cc1`, the Potency entry in assay [1], in assay [4] and in assay [8] was “inactive” each time. The Potency in assay [7] is 23.5 µM (active); in assay [3], 18.7 µM (active); in assay [5], 1.18 µM (active); in assay [6], 23.5 µM (active).
On to `CNC1[C@H](O)C(O[C@@H]2C(O)C(O[C@H]3O[C@H]([C@@H](C)NC)CC[C@H]3N)[C@@H](N)C[C@H]2N)OC[C@]1(C)O` (some centres not stated), for which the Potency result in assay [1], in assay [2], in assay [3], in assay [4], in assay [8] and in assay [6] was “inactive” throughout.
For the compound `O=S(=O)(O)c1ccc2cc(N=Nc3cc(S(=O)(=O)O)c4cccnc4c3O)ccc2c1`, the Potency result in assay [1] and in assay [8] was “inactive” each time. The Potency in assay [2] was 20.9 µM (active); in assay [7], 3.72 µM (active); in assay [5], 13.2 µM (active); in assay [6] it was 20.9 µM (active).
In the case of `CO[C@H]1/C=C\O[C@@]2(C)Oc3c(C)c(O)c4c(O)c(c5c(nc6cc(C)ccn65)c4c3C2=O)NC(=O)C(C)=CC=C[C@H](C)[C@H](O)[C@@H](C)[C@@H](O)[C@@H](C)[C@H](OC(C)=O)[C@H]1C`, the Potency is 11.8 µM (active) in assay [1], 8.33 µM (active) in assay [2] and 0.0148 µM (active) in assay [7]. For the same compound, the Potency entry in assay [8] was “inactive”.
With `c1ccc(-c2oc3ncnc(NC[C@@H]4CCCO4)c3c2-c2ccccc2)cc1`, the Potency is 4.69 µM (active) in assay [1]; 18.7 µM (active) in assay [2]; 20.9 µM (active) in assay [7]; 18.7 µM (active) in assay [5]; 23.5 µM (active) in assay [6]. The Potency result in assay [8] is “inactive”.
Turning to `CCCCOCCOc1nc(-c2ccc(C(=O)O)c(F)c2)sc1C`, the Potency result in assay [1], in assay [7], in assay [3], in assay [4] and in assay [6] was “inactive” each time. Further, in assay [5], the Potency was 13.2 µM (active).
As to `CC(C)(OCc1nn(Cc2ccccc2)c2ccccc12)C(=O)O`, the Potency entry in assay [1], in assay [7] and in assay [8] was “inactive” throughout. Also, the Potency in assay [2] was 6.62 µM (active); in assay [5], 13.2 µM (active).
As for `CCn1c(-c2nonc2N)nc2cncc(CNC3CCNCC3)c21`, the Potency in assay [1] is 1.05 µM (active); in assay [7], 8.33 µM (active); in assay [3], 14.8 µM (active); in assay [5] it was 14.8 µM (active); in assay [6] it was 16.6 µM (active).
For the compound `CCC(=O)NCC[C@@H]1CCc2ccc3c(c21)CCO3`, the Potency result in assay [1], in assay [8] and in assay [6] was “inactive” throughout. Besides, the Potency is 6.62 µM (active) in assay [2], 0.59 µM (active) in assay [7] and 1.48 µM (active) in assay [5].
Take `COc1ccc(-c2cc(=O)c3c(O)cc(O[C@@H]4O[C@H](CO[C@@H]5O[C@@H](C)[C@H](O)[C@@H](O)[C@@H]5O)[C@@H](O)[C@H](O)[C@@H]4O)cc3o2)cc1O`: the Potency result in assay [1], in assay [3] and in assay [6] was “inactive” in each case. For the same compound, the Potency in assay [2] was 20.9 µM (active); in assay [4], 9.35 µM (active); in assay [5], 18.7 µM (active).
In the case of `CN[C@H]1[C@@H](O[C@@H]2[C@H](O[C@@H]3[C@@H](O)[C@@H](O)[C@@H](N=C(N)N)[C@@H](O)[C@@H]3N=C(N)N)O[C@H](C)[C@@]2(O)C=O)O[C@@H](CO)[C@@H](O)[C@H]1O`, the Potency entry in assay [1], in assay [2], in assay [4], in assay [5] and in assay [6] was “inactive” in each case.
Regarding `CCC(c1ccc(O)cc1)C(CC)c1ccc(O)cc1` (configuration not stated), the Potency result in assay [1], in assay [4] and in assay [8] was “inactive” in each case. The Potency in assay [2] was 3.72 µM (active); in assay [5], 4.69 µM (active).
